According to PubChem BioAssay AID488932 (Broad Institute, 2010):
Measured potencies and affinities stand elsewhere. Unmarked numbers belong to inactive results. Active and inactive are the calls of the source.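 How the source made its calls: active means growth signal falls, with fitted half-maximal dose at most ten times the top valid dose; inconclusive means flat curve with a partial drop, or a poorly fitting curve; inactive means the rest, including compounds that raise signal.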

Assay: Candida albicans growth inhibition, agent alone, dose response, counter-screen for reversing antifungal drug resistance, CaCi-2 strain, no fluconazole, dry powder, set 4 (AID 488932)
Details: C. albicans CaCi-2 (fluconazole-resistant clinical isolate) growth, Alamar Blue, 48 h; series mostly up to 26 µM; activity change, negative = inhibition: at the top concentration

Row | SMILES | activity change, negative = inhibition | outcome
1 | Clc1ccc2c(N3CCNCC3)ccnc2c1 | 9.3% | –
2 | O=C(c1ccc(Cl)cc1)N1CCN(c2cccc(C(F)(F)F)n2)CC1 | 20.3% | –
3 | O=C(c1cccc(Cl)c1)N1CCN(c2ccnc3cc(Cl)ccc23)CC1 | 9.72% | –
4 | COc1ccc2c(N3CCN(C(=O)c4ccc(Cl)cc4)CC3)ccnc2c1 | 13.6% | –
5 | Cc1ccc(C(=O)N2CCN(c3ccnc4cc(Cl)ccc34)CC2)cc1 | 9.7% | –
6 | O=C(c1ccc(Cl)cc1)N1CCN(c2ccccn2)CC1 | – | inactive
7 | Cc1ccc(N2CCN(C(=O)c3ccc(Cl)cc3)CC2)nn1 | 23.3% | –
8 | O=C(c1ccc(Cl)cc1)N1CCN(c2cc(C(F)(F)F)nc3ccccc23)CC1 | 33% | –
9 | O=C(c1ccc(Cl)cc1)N1CCCN(c2ccnc3cc(Cl)ccc23)CC1 | 70.2% | –
10 | Cc1cccc(N2CCN(C(=O)c3ccc(Cl)cc3)CC2)n1 | 61.1% | –
11 | O=C(c1ccc(Cl)cc1)N1CCN(c2ccc(Cl)cc2)CC1 | -5.99% | –
12 | CC(C)C(=O)N1CCN(c2ccnc3cc(Cl)ccc23)CC1 | 31.9% | –
13 | O=C(c1ccc(Cl)cc1)N1CCN(c2ccnc3ccc(Cl)cc23)CC1 | 19% | –
14 | O=C(c1cccs1)N1CCN(c2ccnc3cc(Cl)ccc23)CC1 | -16% [at 12 µM] | –
15 | O=C(C1CCCC1)N1CCN(c2ccnc3cc(Cl)ccc23)CC1 | 3.25% | –
16 | Cc1cc(N2CCN(C(=O)c3ccc(Cl)cc3)CC2)c2ccc(F)cc2n1 | 28.9% | –
17 | Cc1cc(N2CCN(C(=O)c3ccc(Cl)cc3)CC2)c2ccccc2n1 | 32.7% | –
18 | O=C(c1ccc(Cl)cc1)N1CCN(c2ccnc3cc(Cl)ccc23)CC1 | – | inactive
19 | O=C(c1ccccc1)N1CCN(c2ccnc3cc(Cl)ccc23)CC1 | 29.6% | –
20 | CCCCNC(=O)N1CCN(c2ccnc3cc(Cl)ccc23)CC1 | 28.2% | –
21 | O=C(C1CC1)N1CCN(c2ccnc3cc(Cl)ccc23)CC1 | 47.2% | –
22 | O=S(=O)(c1ccc(Cl)cc1)N1CCN(c2ccnc3cc(Cl)ccc23)CC1 | 35% | –
